# Inconclusive results are not listed. Calls of active or inactive are those of the source. Calls follow the shape of the dose curve; as a rule, active = well fitted curve in the direction sought with a large enough effect in the signal ratio; inconclusive = small, poorly fitted or top-dose-only effect, or a change in a side signal; inactive = no such curve, though single readings can be large or run the other way; the % refers to the signal ratio.
# Target: Tumor necrosis factor (Homo sapiens) (UniProt P01375)
# Assay: qHTS assay to identify small molecules that stimulate Tumor Necrosis Factor-alpha (TNF-alpha) secretion (AID 651757); as to activation (TNF-alpha secretion): 0% is about no effect
# Details: Human cells, HTRF 665/615 ratio; series mostly up to 92.2 µM; activation (TNF-alpha secretion): at the top concentration
# Description: National Center for Advancing Translational Sciences [NCATS]
# NIH Chemical Genomics Center [NCGC]
# National Institutes of Environmental Health Sciences [NIEHS]
# National Toxicology Program [NTP]
# Tumor Necrosis Factor-alpha (TNF-alpha), a secreted cytokine, plays an important role in inflammatory diseases and immune disorders. TNF-alpha, a 17 kDa cytokine, is mainly secreted by activated macrophages and monocytes in response to several inflammatory and immunological stimuli. To study the effect of environmental chemicals on TNF-alpha secretion, a homogeneous TNF-alpha assay was developed using Time Resolved fluorescence (HTRF) technology based on Time Resolved Fluorescent Resonance Energy Transfer (TR-FRET) (Leister et al., Current Chemical Genomics, 5:21-29, 2011). This assay allows measuring TNF-alpha secreted from the cells in a 1536-well plate format.
# THP-1 cells were dispensed at 3000 cells/5ul/well in 1536-well white solid plates. After addition of 23 nl of compound, positive controls and DMSO only, the assay plates were incubated at 37 C for 17 hrs, followed by addition of 5 uLof mixture of cryptate labeled and XL665 labeled anti-TNF-alpha antibodies. After the assay plates were incubated at room temperature for 3 hr, the plates were measured by an EnVision plate reader.
# Potency is read from the fitted curve at half-maximal effect.
# Chain of Tumor necrosis factor (Homo sapiens) (P01375 whole entry, looked up): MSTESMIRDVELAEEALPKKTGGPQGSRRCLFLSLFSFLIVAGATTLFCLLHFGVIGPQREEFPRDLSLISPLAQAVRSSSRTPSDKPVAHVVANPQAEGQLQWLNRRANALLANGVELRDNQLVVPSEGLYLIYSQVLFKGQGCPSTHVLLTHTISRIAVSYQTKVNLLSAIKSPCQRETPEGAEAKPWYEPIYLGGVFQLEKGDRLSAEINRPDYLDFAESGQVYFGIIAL
SMILES,Potency,activation (TNF-alpha secretion)
Cc1cc(=O)oc2cc(O)cc(O)c12,7.5 µM (active),
O=CC(=O)c1ccccc1,,0.534% (inactive)
CC(C)OCC1CO1 (stereo not given),,0.286% (inactive)
Cc1c(N)cccc1Cl,,0.672% (inactive)
C=C(C#N)C(=O)OCC,,-1.01% (inactive)
Cc1c2ccccc2c(C)c2c1ccc1ccccc12,,1.99% (inactive)
c1ccc2ncccc2c1,,-0.217% (inactive)
C=Cc1cccc(C)c1,,0.169% (inactive)
O=[N+]([O-])c1cccc(I)c1,,-0.217% (inactive)
CCCCCCc1ccc(-c2ccc(C#N)cc2)cc1,,0.662% (inactive)
Brc1cc(Oc2cc(Br)c(Br)c(Br)c2Br)c(Br)c(Br)c1Br,,1.63% (inactive)
CCCCCCCC/C=C\CCCCCCCC(=O)N(CCO)CCO,,0.212% (inactive)
c1ccncc1,,0.0166% (inactive)
c1c[nH]cn1,,-0.491% (inactive)
CC(=O)Nc1cccc(C)c1,,0.0074% (inactive)
O=C(OCC1CO1)C1CCCCC1C(=O)OCC1CO1 (stereo not given),,-0.0265% (inactive)
OCC(CO)(CBr)CBr,,0.0133% (inactive)
S=C(NC1CCCCC1)NC1CCCCC1,,-0.0166% (inactive)
Brc1cc(Br)c(Oc2cc(Br)c(Br)cc2Br)cc1Br,,0.674% (inactive)
C[C@@H]1CC2(OC(O)[C@]3(C)O[C@H]23)O[C@H]2C[C@@]3(C)[C@@H]4CC[C@H]5C(C)(C)C(O[C@@H]6OC[C@@H](O)[C@H](O)[C@H]6O)CC[C@@]56C[C@@]46CC[C@]3(C)[C@@H]12 (stereo not given in full),,-0.246% (inactive)

SMILES,Potency,activation (TNF-alpha secretion)
CC(=O)OC1CC(C)OC(C)O1 (stereo not given),,0.0592% (inactive)
Brc1ccc(-c2ccccc2)cc1,,-0.0066% (inactive)
CC(=O)c1ccc(Cl)c(Cl)c1Cl,,0.287% (inactive)
CC/C=C/C/C=C/C/C=C/CCCCCCCC(=O)OCC,,-0.026% (inactive)
O=[N+]([O-])c1ccc(F)cc1F,,-0.141% (inactive)
O=[N+]([O-])c1cc(Cl)c(Cl)c(Cl)c1Cl,,0.489% (inactive)
O=C=Nc1ccc(Cl)c(Cl)c1,,0.179% (inactive)
Cc1ccc2ccc3cccc4ccc1c2c34,,2.56% (inactive)
O=C(O)c1cc(N=Nc2ccc([N+](=O)[O-])cc2)ccc1O,,-0.0928% (inactive)
CC(=O)CC(=O)Nc1ccccc1,,0.232% (inactive)
CCCCNCC,,0.398% (inactive)
Cc1ccccc1OCC1CO1 (stereo not given),,0.0586% (inactive)
O=C1c2ccccc2C(=O)C1(O)O,,0.612% (inactive)
CC(C)S,,0.327% (inactive)
COc1ccc(C)cc1N,,-0.123% (inactive)
Oc1c(Cl)cc(Cl)c(Cl)c1Cl,,1.74% (inactive)
CCCCCCN,,-0.35% (inactive)
CC(CCC(=O)O)(c1ccc(O)cc1)c1ccc(O)cc1,,0.177% (inactive)
C/C=C1/C(=O)C[C@H]2[C@@H]3CCC4=CC(=O)CC[C@]4(C)[C@H]3CC[C@]12C,,0.0053% (inactive)
C=CC(=O)CC,,0.0341% (inactive)

# Reference: PubChem BioAssay (NCATS)
